Bioassay records: PubChem, The Scripps Research Institute Molecular Screening Center
HTR5A ag: counter-screen for OPRM1-OPRD1 agonists: human HTR5A agonism | HTR5A agonist assay, luminescence, cell-based | activation, % at 9.3 µM | hit rate 0.61% among 340,000 | AID 504692; in the data active = activation mostly above about 9.5%, no sharp cut-off; inactive = mostly below about 7.6%
Target sequence (P47898 whole entry, looked up): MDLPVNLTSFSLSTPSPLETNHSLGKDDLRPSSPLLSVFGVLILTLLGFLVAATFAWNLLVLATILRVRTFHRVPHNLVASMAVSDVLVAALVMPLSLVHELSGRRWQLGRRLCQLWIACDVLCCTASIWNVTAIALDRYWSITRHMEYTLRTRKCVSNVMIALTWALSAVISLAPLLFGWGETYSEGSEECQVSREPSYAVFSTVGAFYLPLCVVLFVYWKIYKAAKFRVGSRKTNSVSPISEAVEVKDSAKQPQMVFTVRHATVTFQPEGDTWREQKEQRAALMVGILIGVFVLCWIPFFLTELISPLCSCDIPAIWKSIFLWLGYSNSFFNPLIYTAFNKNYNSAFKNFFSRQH
MOR-DOR inv ag: inverse agonist of human OPRM1-OPRD1 heterodimerization. cell-based MOR-DOR heterodimer luminescence, inverse agonism. inhibition, % at 9.3 µM. hit rate 0.21% among 340,000; in the data active = inhibition above about 22%, passing the limit was not always enough
MOR-DOR ag: OPRM1-OPRD1 heterodimerization agonism; hit rate 0.3% among 340,000; activation, % at 9.3 µM; cells, luminescence; P35372+P41143
HTR5A inv ctr: inverse agonist of human HTR5A in OPRM1-OPRD1 counter-screen. HTR5A cell line, luminescence, inverse agonism. inhibition, % at 9.3 µM. hit rate 0.083% among 340,000; in the data active = inhibition mostly above about 23%, no sharp cut-off; inactive = mostly below about 18%
OPRM1-D1 ag cf: confirmation of human OPRM1-OPRD1 heterodimerization agonists | activation, % at 9.3 µM | hit rate 45% among 830 | AID 504904 | cells, MOR-DOR heterodimerization, luminescence complementation | shares compounds with MOR-DOR ag
HTR5A ag counter: HTR5A agonism, opioid heterodimer counter-screen; shares compounds with MOR-DOR ag; HTR5A agonist counterscreen, cell luminescence; activation, % at 9.3 µM; hit rate 8% among 830; AID 504905; in the data active = activation above about 17%
Numbers stand for hits; - = inactive; . = not tested or not shown. Most compounds without a hit are left out; they make up all but 1.1% or so of the library. Rule as the data show it, unless noted: active = activation above about 18%; inactive = the rest.

SMILES | HTR5A ag | MOR-DOR inv ag | MOR-DOR ag | HTR5A inv ctr | OPRM1-D1 ag cf | HTR5A ag counter
Oc1cccc(C(=S)N2CCN(Cc3ccccc3)CC2)c1 | - | - | 32 | - | - | -
O=C(NCc1ccncc1)C1CCN(S(=O)(=O)c2ccc(Cl)c(C(F)(F)F)c2)CC1 | - | - | - | - | . | .
Cc1ccc(C)c(NC(=O)C(=O)NCCc2c[nH]c3ccccc23)c1 | - | - | - | - | . | .
O=C(Nc1ccc(Br)cc1)c1cc([N+](=O)[O-])cc([N+](=O)[O-])c1 | - | - | 22 | - | - | -
Cc1cccc(N2CCN(C(=O)COc3ccc4c(c3)CCC4)CC2C)c1 (stereo unspecified) | - | - | - | - | . | .
O=C(Cn1ncc2c([nH]c3ccccc32)c1=O)N1CCc2ccccc2C1 | - | - | 32 | - | 26 | -
O=C(Cc1ccc([N+](=O)[O-])cc1)OCc1c(F)cccc1Cl | - | - | - | - | . | .
Cn1ncc(Cl)c1C(=O)NCC1CCCO1 (stereo unspecified) | - | - | - | - | . | .
COc1cc(C2C(C#N)=C(N)N(c3sc4c(c3C#N)CCCC4)C3=C2C(=O)CC(C)(C)C3)cc(OC)c1OC (stereo unspecified) | - | - | 58 | - | 45 | -
C/C(=N/Nc1ccnc2cc(Cl)ccc12)c1ccc(N)cc1 | - | - | 21 | - | 41 | -
CC(NCCC1(Cc2ccccc2Cl)CCOC(C)(C)C1)c1cccs1 (stereo unspecified) | - | - | 45 | - | - | -
S=C(Nc1ccc(Cl)cc1)c1nc2ccccc2s1 | - | - | - | - | . | .
COc1ccc(C2CC(=O)Oc3ccc(OC)cc32)cc1 (stereo unspecified) | - | - | - | - | . | .
Cc1ccc(-n2cccn2)c(CN2CCC(CO)(CCc3ccccc3)CC2)c1 | - | - | 29.1 | - | - | -
COCCC(=O)N1CCC(Oc2ccc(C(=O)N3CCC[C@H]3CO)cc2)CC1 | - | - | - | - | . | .
COc1ccc(CC(=O)Nc2ccc(-c3cn4cccc(C)c4n3)cc2)cc1OC | - | - | - | - | . | .
COc1ccc(F)cc1CN1CCN(C(=O)CCC(=O)Nc2nnc(C(C)C)s2)CC1 | - | - | 24.9 | - | 24.7 | -
Cc1ccc(-n2cc(CNC(C)c3cnn(C)c3C)c(-c3ccc(F)cc3)n2)cc1 (stereo unspecified) | - | - | 222 | - | 34 | -
CN(C)CCCN(C(=O)c1ccc(S(=O)(=O)N(C)Cc2ccccc2)cc1)c1nc2c(F)cccc2s1 | - | - | 47 | - | 108 | -
CC(C)c1ccccc1NC(=S)NC1CCN(Cc2ccccc2)CC1 | 11.5 | - | - | - | . | .
Cc1cc(/C=C2\SC(=S)N(C)C2=O)c(C)n1-c1cccc(O)c1 | - | - | 30 | - | - | -
Oc1cccc(C(=S)N2CCC(Cc3ccccc3)CC2)c1 | - | - | - | - | . | .
Cc1ccc2nc(-c3ccc(NC(=O)Cc4cccs4)cc3)[nH]c2c1 | - | - | 23 | - | - | -
CC1CCCCN1C(=O)CSc1nnc(-c2cccnc2)o1 (stereo unspecified) | - | - | - | - | . | .
CC(C)(C)c1nnc(NC(=O)CCS(=O)(=O)c2ccccc2)s1 | - | - | - | - | . | .
SMILES | HTR5A ag | MOR-DOR inv ag | MOR-DOR ag | HTR5A inv ctr | OPRM1-D1 ag cf | HTR5A ag counter
COc1ccc(C(C(=O)NC2CCCCC2)N(C(=O)CCl)c2ccc(C)cc2)cc1 (stereo unspecified) | 31 | - | 24 | - | . | .
C=C(C)Cn1c(SCC#N)nc2ccccc2c1=O | - | - | - | - | . | .
Cc1ccccc1C(=O)c1cccn1CC(=O)NCc1ccccc1 | - | - | - | - | . | .
O=C(COC(=O)c1cccnc1Cl)NCc1cccs1 | - | - | - | - | . | .
COC(=O)c1cc(OC)c(OC)cc1NC(=O)c1ccco1 | - | - | - | - | . | .
Cc1ccc(C(=O)N2CCN(C34CC5CC(CC(C5)C3)C4)CC2)o1 | - | - | - | - | . | .
COc1cc(OC)cc(C(=O)OCCCOC(=O)c2cc(OC)cc(OC)c2)c1 | - | - | - | - | . | .
C/C(=N\NC(=O)c1cccc(S(=O)(=O)N2CCOCC2)c1)c1ccc(O)cc1 | - | - | 218.5 | - | - | -
